For 219 sequences, binding signal results are on record in article PMC6212790, “How bacterial xenogeneic silencer rok distinguishes foreign from self DNA in its resident genome”.

The full ranking holds about 33,000 sequences; the median of “e-score” is about -0.038, and the highest 2% start at about 0.33. Many of the other results were omitted from the sample, so the highest values are more common in it than they were.

The experiment has as its target T1, GST-Rok-C97-191 (Bacillus subtilis subsp. subtilis str. …, UniProt O34857 97-191).
T1 sequence: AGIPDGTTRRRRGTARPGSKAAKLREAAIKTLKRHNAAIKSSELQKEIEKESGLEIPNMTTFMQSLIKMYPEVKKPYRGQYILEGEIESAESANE
The experiment can be described thus: protein binding microarray; Rok is a gene silencer of Bacillus subtilis; high values mean tight binding. Particulars: protein: recombinant; tags: GST (pTH5325, pDEST15-Magic modified); dsDNA, one strand shown. The gist of the method: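 Every oligonucleotide joins a 25-mer constant primer to a 35-mer variable part drawn from a de Bruijn sequence of order 10, so each non-palindromic 8-mer appears at least 32 times and each palindromic 8-mer 16 times. The preference for every 8-mer is reported as a unitless, rank-based enrichment score (E-score). This score spans 0.5 for the most favored 8-mer to −0.5 for the most disfavored.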
With CGTAACAG, the binding signal was 0.131 E-score.

In the case of CGTAGAAG, the binding signal is 0.0648 E-score.

In the case of CTGAAGGA, the binding signal is -0.156 E-score. To ACTTTCAT belongs 0.0835 E-score; to CATAAAGC, -0.119 E-score; to ATAAATAG, 0.252 E-score. Under AAACTATG stands 0.229 E-score; under ATATAAAA, 0.338 E-score. Regarding ATCCAGCG, the binding signal is -0.106 E-score.

Regarding AGAGTAGA, the binding signal turned out to be 0.143 E-score. To CACTACCA belongs 0.0866 E-score; to CGGGACTA, 0.0767 E-score; to GATTTACC, 0.187 E-score. For the sequence AATTCCTA, the binding signal is 0.155 E-score. Under AAATCTGT stands 0.141 E-score. Under AGGGCACA stands -0.171 E-score. Under CTATAGTC stands 0.122 E-score.

Turning to CAAACGCC, the binding signal was -0.166 E-score. To ACTACTCT belongs 0.19 E-score. Under ATTCGCCC stands -0.192 E-score. Under GTACAGTA stands 0.283 E-score. On to ATAGTAAC, for which the binding signal stood at 0.28 E-score.

CGATATAG: the binding signal came to 0.238 E-score.

Turning to ACAAAACG, the binding signal is -0.11 E-score. Under TAGTAATA stands 0.403 E-score; under CGATGTCA, -0.131 E-score. To AGATTAGC belongs 0.212 E-score. Under ACATATAA stands 0.26 E-score; under ACTGAAGT, 0.155 E-score; under GTTTAGTA, 0.31 E-score. As for AAAACTAT, the binding signal was determined as 0.415 E-score. Under GATCAATA stands 0.0798 E-score. In the case of GGATAGTA, the binding signal worked out at 0.142 E-score. Under AGTAGTGC stands 0.12 E-score; under TATAGACA, 0.00807 E-score. On to AAATACAG, for which the binding signal stood at 0.123 E-score. CACTACGA: the binding signal is 0.123 E-score. Under ACGTCCTG stands -0.0421 E-score. With AGCGCTCA, the binding signal was 0.00935 E-score.

ACTAGATC: the binding signal was found to be 0.335 E-score. Under ATTTCTCA stands 0.126 E-score; under ATTCACTA, 0.174 E-score; under ACTAAAAT, 0.397 E-score. Under GTTGAAAA stands -0.013 E-score; under GGTAGTTA, 0.4 E-score; under CATATAGC, 0.127 E-score. Under GAGTATTA stands 0.187 E-score.

ATGAACTC: the binding signal was -0.191 E-score. With GATAGAAA, the binding signal is 0.333 E-score. To AAATCTTC belongs 0.0559 E-score.

Take ATGATGGG: the binding signal came to -0.0998 E-score. Turning to AAATAGAG, the binding signal worked out at -0.0395 E-score.

Consider CAATGAAA, for which the binding signal stood at -0.098 E-score.

Regarding ATATACAA, the binding signal turned out to be 0.365 E-score. As for CTGGAACC, the binding signal was determined as -0.0259 E-score. To CTGGGAAA belongs -0.136 E-score; to AGTAGTTA, 0.424 E-score; to CTTCATTA, 0.0438 E-score. To ACGAACTA belongs 0.311 E-score. Under GCAGTTTA stands 0.113 E-score; under CCTAGTAC, 0.0475 E-score.

For the sequence GGAAACTA, the binding signal was found to be 0.354 E-score. Under AAACTAAT stands 0.36 E-score. ATACATAG: the binding signal is 0.371 E-score.

For GCAAACTA, the binding signal stood at 0.385 E-score. Under ATTGATAC stands 0.22 E-score; under CTTTCTTC, 0.0829 E-score; under CATTTATA, 0.354 E-score. Under AGCCAATA stands -0.0503 E-score; under AGTCTACA, 0.0463 E-score; under ATGACGGG, -0.176 E-score. For TGTATACA, the binding signal amounted to 0.37 E-score. To ACGTGGGG belongs -0.173 E-score; to ACGGAAGG, -0.162 E-score; to ATGGTGAA, 0.0706 E-score. To GGTAGAAA belongs 0.465 E-score; to CTATTATC, 0.211 E-score; to CTGCGCCC, -0.144 E-score.

For ATGGAAAG, the binding signal stood at -0.0465 E-score.

Consider ATACTAGC, for which the binding signal was 0.288 E-score. To GAATATAC belongs 0.293 E-score; to AGCCATAA, 0.127 E-score.

On to ATATAGAG, for which the binding signal was 0.165 E-score. Under AACCGATA stands 0.108 E-score; under AACATATA, 0.208 E-score. To TTAGAAAA belongs 0.263 E-score. To ACTACCAA belongs 0.257 E-score; to CCTACTAA, 0.101 E-score. Take AAAATAGC: the binding signal worked out at 0.21 E-score. Under TGTATTAA stands 0.294 E-score. Take CCTAGAAA: the binding signal was 0.16 E-score. To CTTAAAGA belongs -0.126 E-score; to AGTAGGTG, 0.127 E-score.

Regarding ATATTGTG, the binding signal was found to be 0.214 E-score. Take ATTGATAA: the binding signal is 0.243 E-score. On to CAAAATAA, for which the binding signal is 0.0411 E-score. In the case of GTAGATTA, the binding signal is 0.344 E-score. For AATATAAT, the binding signal amounted to 0.23 E-score. In the case of CTCGCAAA, the binding signal is 0.0435 E-score. For the sequence AATGTACT, the binding signal is 0.296 E-score.

On to CATCTATA, for which the binding signal is 0.201 E-score.

AGTAGTGA: the binding signal is 0.121 E-score. Under GACTAGGA stands -0.0139 E-score. Under AAACCTTC stands 0.0022 E-score; under ACGTGAGC, -0.0668 E-score.

For the sequence CTAGATTA, the binding signal came out at 0.312 E-score.

AGGTAAAT: the binding signal is 0.247 E-score.

As for GAAATTCA, the binding signal was 0.106 E-score. Turning to CGAACTAA, the binding signal is 0.135 E-score. With ACTTATAT, the binding signal turned out to be 0.29 E-score. For CAATCTAG, the binding signal turned out to be 0.206 E-score.

Take AACAAGTT: the binding signal came out at 0.0415 E-score. Take TCAGGAGA: the binding signal is -0.166 E-score. Under ATTACCAC stands 0.181 E-score; under AAGAGAGA, -0.188 E-score. Under CATTGTGA stands -0.101 E-score; under CGACTCTA, -0.0898 E-score; under CACTGACG, 0.009 E-score.

For the sequence ACTATATA, the binding signal turned out to be 0.437 E-score. To AAGGTTGA belongs 0.063 E-score; to CGGTCGCA, -0.0742 E-score; to GGTAACGA, 0.0496 E-score.

In the case of ACAATGGA, the binding signal was -0.0232 E-score.

As to ATACAAAG, the binding signal came out at 0.17 E-score. To ACTACTAC belongs 0.419 E-score. To CCTTCTGC belongs -0.174 E-score; to AAATAGTG, 0.215 E-score. In the case of CAATCTAC, the binding signal came to 0.395 E-score. ATTTTCCG: the binding signal came out at 0.329 E-score.

CGATAGTA: the binding signal was 0.382 E-score. Under ATGGTATA stands 0.353 E-score; under GTCAATTA, 0.163 E-score. For GTTTTCAA, the binding signal was -0.105 E-score. To ACATCCTG belongs -0.137 E-score. ATTTAGTG: the binding signal amounted to 0.0465 E-score. To AGAATATA belongs 0.231 E-score; to AATTACAT, 0.339 E-score. With GCTATCGA, the binding signal was 0.102 E-score. Under CTCCCATC stands -0.161 E-score. To CGCTATCA belongs 0.0552 E-score; to GCGAATAC, 0.0221 E-score. In the case of AATTTATA, the binding signal came to 0.373 E-score.

TAGTAGAA: the binding signal was 0.433 E-score. Under CAAAACTA stands 0.401 E-score.

For AGTAGATA, the binding signal stood at 0.456 E-score. Regarding ATAAACTA, the binding signal stood at 0.359 E-score. To AAAAGTAG belongs 0.344 E-score. AACATCGA: the binding signal amounted to 0.134 E-score. To ACTACTGC belongs 0.113 E-score. To GCGGGGAA belongs -0.189 E-score. Regarding ATTTACTC, the binding signal came out at 0.234 E-score. To GAACGACC belongs -0.143 E-score. In the case of AACAAGTA, the binding signal came out at 0.371 E-score.

On to AATACACA, for which the binding signal was 0.173 E-score. Under CATATTAA stands 0.194 E-score. Consider ATACTAAT, for which the binding signal is 0.321 E-score. To GAATTTAC belongs 0.282 E-score. To GCTAGATA belongs 0.288 E-score; to ATATAGTC, 0.225 E-score; to AATACTAG, 0.34 E-score. In the case of TGATAGAA, the binding signal was 0.385 E-score.

Turning to CAACTACC, the binding signal turned out to be 0.271 E-score. Under GACTAGTA stands 0.368 E-score; under ATATTTAA, 0.338 E-score. To AAAAGTAC belongs 0.279 E-score. Under TACCCTCA stands -0.129 E-score. With AAAAAACA, the binding signal came out at 0.19 E-score. Consider CAGACTAA, for which the binding signal amounted to -0.0795 E-score. To TTCTTCAA belongs -0.0566 E-score; to GAATCGCC, 0.00133 E-score; to ACACAACT, 0.0324 E-score. On to ATTTACTG, for which the binding signal was determined as 0.319 E-score.

For the sequence ATTTCTTC, the binding signal amounted to 0.204 E-score. Under ACTAAACC stands -0.0801 E-score; under GTAGTATA, 0.428 E-score. Turning to ACCTTCGG, the binding signal amounted to -0.173 E-score.

In the case of AATATAAA, the binding signal was 0.361 E-score. To CCAAGTTC belongs -0.0242 E-score; to CGCTACTA, 0.326 E-score; to AAAGATAC, 0.0421 E-score.

Take CGTTCCTA: the binding signal was 0.0168 E-score.

With AATTTATG, the binding signal amounted to 0.209 E-score. To AGGCCAAT belongs -0.176 E-score. To GCTACTAA belongs 0.229 E-score; to TAGGGGGA, -0.143 E-score. Take ATACTACG: the binding signal was 0.273 E-score. Under AACTATCT stands 0.294 E-score. GAATCTCC: the binding signal is 0.0847 E-score. To CTACCATC belongs 0.421 E-score.

Take CTTTTTGC: the binding signal is -0.0956 E-score. Under GTGCGAAC stands -0.184 E-score; under AGCGGCCG, -0.112 E-score; under CTGTAGAA, 0.258 E-score. Under TGAGAAAA stands 0.154 E-score; under CATGTTAC, 0.15 E-score; under AATCCTTA, 0.107 E-score.

Consider AACTACCC, for which the binding signal stood at 0.338 E-score.

Consider GAAAGTAA, for which the binding signal turned out to be 0.226 E-score. Under ATTTCTAC stands 0.353 E-score; under GTATACCA, 0.267 E-score.

As for AATATCGT, the binding signal was determined as 0.204 E-score. To CTCTACTA belongs 0.2 E-score; to GATATTAC, 0.328 E-score; to CTAGCTAG, 0.294 E-score. Under AAGGCAGC stands 0.0072 E-score. To GCGAGTTA belongs 0.0475 E-score.

Regarding CGACTATA, the binding signal came out at 0.122 E-score.

Take CATAGTAG: the binding signal was 0.195 E-score. To TACTACTA belongs 0.44 E-score; to CTTCCTCA, -0.0806 E-score; to AGGTAGAA, 0.433 E-score.

For ATACACAT, the binding signal is 0.214 E-score. To AGCGCCCC belongs -0.198 E-score. Under GTCCAATA stands 0.0328 E-score. Under AAACTAAA stands 0.296 E-score; under AAATTAAA, 0.205 E-score; under TCCATTCA, -0.131 E-score. Turning to GAGGTATA, the binding signal came to 0.243 E-score. Under AAGTTCCA stands -0.0431 E-score.
